Holding throughout (assay): glycan array binding signal (z-score within array); higher = stronger binding
One assay concerns the target Gal(a1-2)Gal. To be noted: glycan notation: IUPAC condensed, linker removed; mutation: F355A. The method in brief: (§1)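 The binding signal is a Z-score computed within each array. Data were drawn from 3228 arrays in the Consortium for Functional Glycomics database, restricted to those with a known protein sequence. Scores were averaged over arrays of the same protein sequence at different concentrations or buffers, and over linkers, and negative values can be taken as non-binding.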

A further assay deals with Gal(a1-3)Gal(b1-4)Glc. To be noted: glycan notation: IUPAC condensed, linker removed; mutation: F355A. The method in brief: as §1
In another assay the target is Gal(a1-3)GalNAc. The conditions noted are these: glycan notation: IUPAC condensed, linker removed; mutation: F355A. The method in brief: as §1
Assay [1] concerns the target Gal(b1-4)GlcNAc(b1-2)Man(a1-3)[Gal(b1-4)GlcNAc(b1-2)Man(a1-6)]Man(b1-4)GlcNAc(b1-4)GlcNAc. To be noted: glycan notation: IUPAC condensed, linker removed; mutation: F355A. The method in brief:
as §1

Assay [2] addresses GalNAc(b1-3)Gal(a1-4)Gal(b1-4)GlcNAc. To be noted: glycan notation: IUPAC condensed, linker removed; mutation: F355A. The gist of the method: as §1
Assay [3] addresses GlcNAc(a1-6)Gal(b1-4)GlcNAc. The conditions noted are these: glycan notation: IUPAC condensed, linker removed; mutation: F355A. The gist of the method:
as §1

Assay [4] has as its target GlcNAc(b1-4)Gal(b1-4)GlcNAc. The conditions noted are these: glycan notation: IUPAC condensed, linker removed; mutation: F355A. The method in brief:
as §1

The target of assay [5] is GlcNAc(b1-4)GlcNAc(b1-4)GlcNAc. The conditions noted are these: glycan notation: IUPAC condensed, linker removed; mutation: F355A. The gist of the method: as §1
Assay [6] deals with GlcNAc(b1-4)GlcNAc(b1-4)GlcNAc(b1-4)GlcNAc(b1-4)GlcNAc. To be noted: glycan notation: IUPAC condensed, linker removed; mutation: F355A. The gist of the method: as §1
In another assay the target is Kdn(a2-3)Gal(b1-4)GlcNAc. To be noted: glycan notation: IUPAC condensed, linker removed; mutation: F355A. The method in brief: as §1
In assay [7] the target is Man(a1-2)Man(a1-2)Man(a1-6)[Man(a1-3)]Man. The conditions noted are these: glycan notation: IUPAC condensed, linker removed; mutation: F355A. The gist of the method:
as §1

Assay [8] concerns the target Man(a1-2)Man(a1-3)[Man(a1-2)Man(a1-6)]Man. The conditions noted are these: glycan notation: IUPAC condensed, linker removed. The gist of the method: as §1
Assay [9] deals with Man(a1-2)Man(a1-3)[Man(a1-2)Man(a1-6)]Man(a1-6)[Man(a1-2)Man(a1-2)Man(a1-3)]Man. The conditions noted are these: glycan notation: IUPAC condensed, linker removed; mutation: F355A. The method in brief:
as §1

For assay [10], the target named is Man(a1-2)Man(a1-6)[Man(a1-3)]Man(a1-6)[Man(a1-2)Man(a1-2)Man(a1-3)]Man(b1-4)GlcNAc(b1-4)GlcNAc. To be noted: glycan notation: IUPAC condensed, linker removed; mutation: F355A. The gist of the method:
as §1

Assay [11] has as its target Man(a1-3)[Man(a1-6)]Man(a1-6)[Man(a1-2)Man(a1-3)]Man(b1-4)GlcNAc(b1-4)GlcNAc. The conditions noted are these: glycan notation: IUPAC condensed, linker removed; mutation: F355A. The gist of the method: as §1
The target in assay [12] is Man(a1-3)[Man(a1-6)]Man(a1-6)[Man(a1-3)]Man. To be noted: glycan notation: IUPAC condensed, linker removed; mutation: F355A. The method in brief: as §1
Assay [13] has as its target Man(a1-3)[Man(a1-6)]Man(a1-6)[Man(a1-3)]Man(b1-4)GlcNAc(b1-4)GlcNAc. The conditions noted are these: glycan notation: IUPAC condensed, linker removed; mutation: F355A. The method in brief: as §1
The target of assay [14] is Neu5Ac(a2-6)Gal(b1-4)GlcNAc(b1-2)Man(a1-6)[Gal(b1-4)GlcNAc(b1-2)Man(a1-3)]Man(b1-4)GlcNAc(b1-4)GlcNAc. The conditions noted are these: glycan notation: IUPAC condensed, linker removed; mutation: F355A. The gist of the method:
as §1

For assay [15], the target named is Neu5Gc(a2-3)Gal(b1-4)[Fuc(a1-3)]GlcNAc. To be noted: glycan notation: IUPAC condensed, linker removed; mutation: F355A. The method in brief:
as §1

Assay [16] has as its target Gal(b1-3)[GlcNAc(b1-6)]GalNAc. The conditions noted are these: glycan notation: IUPAC condensed, linker removed. The gist of the method:
as §1

The target of assay [17] is Gal(b1-4)GlcNAc(b1-3)Gal(b1-4)GlcNAc(b1-3)Gal(b1-4)GlcNAc. The conditions noted are these: glycan notation: IUPAC condensed, linker removed. The gist of the method: as §1
The target of a further assay is Gal3S(b1-4)Glc. The conditions noted are these: glycan notation: IUPAC condensed, linker removed. The gist of the method: as §1
A further assay concerns the target Gal6S(b1-4)Glc. To be noted: glycan notation: IUPAC condensed, linker removed. The gist of the method:
as §1

A further assay addresses Glc(a1-4)Glc. To be noted: glycan notation: IUPAC condensed, linker removed. The gist of the method:
as §1

The next assay concerns the target Glc(b1-6)Glc. The conditions noted are these: glycan notation: IUPAC condensed, linker removed. The gist of the method: as §1
Assay [18] concerns the target GlcNAc(b1-2)Gal(b1-3)GalNAc. To be noted: glycan notation: IUPAC condensed, linker removed. The gist of the method: as §1
Another assay deals with Man(a1-2)Man(a1-3)Man. The conditions noted are these: glycan notation: IUPAC condensed, linker removed. The gist of the method:
as §1

Assay [19] deals with Neu5Ac(a2-3)Gal(b1-3)[Neu5Ac(a2-3)Gal(b1-4)]GlcNAc. The conditions noted are these: glycan notation: IUPAC condensed, linker removed. The method in brief:
as §1

Assay [20] concerns the target Neu5Ac(a2-3)[GalNAc(b1-4)]Gal(b1-4)GlcNAc. The conditions noted are these: glycan notation: IUPAC condensed, linker removed. The gist of the method:
as §1

Assay [21] deals with Neu5Ac(a2-3)[Neu5Ac(a2-6)]GalNAc. To be noted: glycan notation: IUPAC condensed, linker removed. The gist of the method: as §1

Many of the other results were omitted from the sample, so the strongest signals are more common in it than they were.

B1: Surfactant Protein D (Human); Neck + Carbohydrate Recognition Domain (NCRD) (Homo sapiens) (protein)
chain: MLLFLLSALVLLTQPLGYLEAEMKTYSHRTMPSACTLVMCSSVESGLPGRDRDGREGPRGEKGDPGLPGAAGQAGMPGQAGPVGPKGDNGSVGEPGPKGDTGPSGPPGPPGVPGPAGREGALGKQGNIGPQGKPGPKGEAGPKGEVGAPGMQGSAGARGLAGPKGERGVPGERGVPGNTGAAGSAGAMGPQGSPGARGPPGLKGDKGIPGDKGAKGESGLPDVASLRQQVEALQGQVQHLQAAFSQYKKVELFPNGQSVGEKIFKTAQFVKPFTEAQLLCTQAGGQLASPRSAAENAALQQLVVAKNEAAFLSMTDSKTEGKFTYPTGESLVYSNWAPGEPNDDGGSEDCVEIFTNGKWNDRACGEKRLVVCEA
Regarding B1, the “glycan array binding signal (z-score)” value is -0.16 with Gal(a1-2)Gal; -0.099 with Gal(a1-3)Gal(b1-4)Glc; -0.129 with Gal(a1-3)GalNAc; -0.104 in assay [1]; -0.138 in [2]; -0.164 in assay [3]. Moreover, the “glycan array binding signal (z-score)” value is -0.146 in assay [4]; -0.155 in assay [5]; -0.122 in assay [6]; -0.072 in the assay with Kdn(a2-3)Gal(b1-4)GlcNAc; 2.74 in assay [7]; 4.68 in assay [8] (mutation: F355A). The “glycan array binding signal (z-score)” value is 15 in assay [9]; 1.59 in [10]; 2.15 in assay [11]; 5.56 in assay [12]; 2.12 in [13]; -0.15 in assay [14]. The “glycan array binding signal (z-score)” value in assay [15] was -0.145.

B2: Hip/Pap (Homo sapiens), Q06141 (protein)
chain: MLPPMALPSVSWMLLSCLMLLSQVQGEEPQRELPSARIRCPKGSKAYGSHCYALFLSPKSWTDADLACQKRPSGNLVSVLSGAEGSFVSSLVKSIGNSYSYVWIGLHDPTQGTEPNGEGWEWSSSDVMNYFAWERNPSTISSPGHCASLSRSTAFLRWKDYNCNVRLPYVCKFTD
Consider B2, for which the “glycan array binding signal (z-score)” value in assay [16] was -0.159; in [17], -0.173; with Gal3S(b1-4)Glc, 0.278; with Gal6S(b1-4)Glc it was -0.162; with Glc(a1-4)Glc, 0.806; in the assay with Glc(b1-6)Glc, 0.091. Further, the “glycan array binding signal (z-score)” value is -0.099 in [18]; -0.027 in the assay with Man(a1-2)Man(a1-3)Man; 0.58 in [8]; 0.71 in assay [19]; -0.173 in [20]; -0.168 in assay [21].

For the origin of these results see the supplement of paper PMC8728848.
